Here are results for 61 compounds from PubChem BioAssay AID902 (National Center for Advancing Translational Sciences (NCATS), 2007).

Screen size: about 130,000 compounds; about 1,900 (1.5%) were called active. Roughly 5% stayed inconclusive and do not appear here. This is one part of a sample in which actives are shown more often than they occur. The call rests on the fitted dose curve; in most records, active means well fitted cell-killing curve with a large enough effect; inconclusive means small, poorly fitted or top-dose-only effect; inactive means no such curve, though single readings can be large or run the other way.
On the % scale 0 is the no-effect control and ±100 the full control effect; potency means the concentration at half of the fitted maximal effect.

The assay is described as follows: qHTS Screen for Compounds that Selectively Target Cancer Cells with p53 Mutations: Cytotoxicity of p53ts Cells at the Nonpermissive Temperature. Further: nearly all actives have a fitted effect of over 55% in size. The conditions noted are these: H1299-p53A138V viability at 39C, ATP luminescence, 24 h; series mostly up to 46.1 µM; activity change, negative = cell killing: at the top concentration.
Consider `CCOc1ccc(NC(=O)CN(Cc2ccccc2)S(=O)(=O)c2ccc(Cl)cc2)cc1`, for which the “activity change, negative = cell killing” value is -8.08% (inactive). `COc1ccc(C2C(C(C)=O)=C(O)C(=O)N2Cc2cccnc2)cc1` (stereo unspecified): the “activity change, negative = cell killing” value is 14.7% (inactive).

As for `C=CCn1c(C)cc(C(=O)CN2C(=O)c3ccccc3C2=O)c1C`, the Potency was 12.6 µM (active). Turning to `O=C(Cn1c(=O)nc(-c2ccccc2)c2cc(Cl)ccc21)NCc1ccc(Cl)cc1`, the Potency is 10 µM (active).

With `O=C(COc1ccccc1)NCCc1nc2ccccc2[nH]1`, the “activity change, negative = cell killing” value is 16.9% (inactive). Same read-out and setting: the value for `Cn1c(=O)c2c(-c3ccccc3Br)n(Cc3ccccc3)cc2n(C)c1=O` was -12.6% (inactive); that for `Cc1c2cnn(-c3ccccc3)c(=O)c2c(C)n1C(C)C(=O)Nc1ccc(Br)cc1F` (stereo unspecified) was 6.87% (inactive).

With `OCCN1CCN(CC/C=C2\c3ccccc3Sc3ccc(C(F)(F)F)cc32)CC1`, the Potency was 15.8 µM (active). Turning to `Cc1ccc(OCC(=O)Nc2ccc(-c3nnc(-c4ccco4)o3)cc2)cc1`, the “activity change, negative = cell killing” value is -5.57% (inactive). For `CCN(C(=O)c1sc2cc(OC)ccc2c1Cl)c1ccccc1`, the “activity change, negative = cell killing” value was -4.72% (inactive). As to `Cc1ccc(N2CC(NC(=O)Cc3cccs3)CC2=O)cc1` (stereo unspecified), the “activity change, negative = cell killing” value is 13.4% (inactive).

Consider `c1ccc(CNc2ncnc3[nH]ncc23)cc1`, for which the “activity change, negative = cell killing” value is 29.4% (inactive).

For the compound `C=CC(=O)c1ccc2ccccc2c1`, the Potency was 10 µM (active). As for `CCCS(=O)(=O)c1c(Nc2ccccc2C)sc(C(=O)c2ccccc2)c1N`, the “activity change, negative = cell killing” value is -12.5% (inactive). Take `COc1ccc(N2CCN(C3=NS(=O)(=O)C(c4cccc(Br)c4)=C3C)CC2)cc1`: the “activity change, negative = cell killing” value is -1.65% (inactive). With `CCc1nn(CC(=O)Nc2cccc(C)c2C)c(=O)c2cc3sccc3n12`, the “activity change, negative = cell killing” value was 9.89% (inactive).

As to `C=CCN(CC=C)C(=O)CN1C(=O)c2ccccc2C1=O`, the “activity change, negative = cell killing” value is 3.05% (inactive). Consider `Fc1ccc(C(Nc2ccc(Cl)c(C(F)(F)F)c2)c2nnc(-c3ccccc3)o2)cc1` (stereo unspecified), for which the “activity change, negative = cell killing” value was 3.27% (inactive). Turning to `CCCN(CCC)CCNC(=O)Cn1cnc2sc(C)c(S(=O)(=O)N3CCC(C)CC3)c2c1=O`, the “activity change, negative = cell killing” value is 24.7% (inactive). On to `Cn1nnnc1SCCNCc1ccc(Cl)c(Cl)c1`, for which the “activity change, negative = cell killing” value is 11.3% (inactive). On the same count and under the same terms, then `O=C(NCc1ccccc1)c1cc(-c2cccc(Cl)c2)on1`, with 18% (inactive). Turning to `Oc1c(C(c2ccccc2Cl)N2CCOCC2)sc2nc(-c3ccco3)nn12` (stereo unspecified), the “activity change, negative = cell killing” value is -14% (inactive). Still for that read-out and setting: the value for `Cc1ccc2nc(-c3ccc(O)cc3)c(Nc3ccc4c(c3)OCO4)n2c1` was 29.2% (inactive). As for `Cc1c(NC(=O)C(C)(C)C)cccc1-c1nc2ccccc2s1`, the Potency was 15.8 µM (active). Regarding `CCC(CC)c1nn2cc(-c3ccccc3)nc2s1`, the Potency is 6.31 µM (active). Turning to `COc1ccc(C(CCN(Cc2ccc(OC)c(OC)c2)C(=O)CCl)c2ccccc2)cc1` (stereo unspecified), the Potency is 3.98 µM (active).

On to `CC(=O)N1CCCc2cc(S(=O)(=O)N3CCC(C(=O)NCc4ccc(F)cc4)CC3)ccc21`, for which the “activity change, negative = cell killing” value was -25.5% (inactive). On the same count and under the same terms, then `CC1CCN(S(=O)(=O)c2ccc3c(c2)N(CC(=O)NCCc2ccccc2)C(=O)CO3)CC1`, with -9.14% (inactive). Consider `Cc1cccc2nc(-c3ccc(Cl)s3)c(Nc3ccc4c(c3)OCCO4)n12`, for which the “activity change, negative = cell killing” value is -25.1% (inactive).

In the case of `COC(=O)c1ccc(C2C(C(=O)Nc3ccccc3)=C(C)Nc3nc4ccccc4n32)cc1` (stereo unspecified), the Potency is 12.6 µM (active). Take `CCN(CCCCOC(=O)c1ccc(OC)c(OC)c1)C(C)Cc1ccc(OC)cc1` (stereo unspecified): the “activity change, negative = cell killing” value was 1.21% (inactive). Same read-out and setting: then `COc1ccc(NC(=O)CN2CCCN(Cc3ccccc3)S2(=O)=O)cc1`, with -4.26% (inactive); and `Cc1cccc(OCC(=O)N(Cc2ccc(C(C)C)cc2)Cc2ccco2)c1C`, with -28% (inactive); and `COc1ccc(-c2cc(-c3nc(-c4cc(OC)c(OC)c(OC)c4)no3)[nH]n2)c(OC)c1`, with -1.36% (inactive). For `COC(=O)Cc1nc2ccccc2[nH]1`, the “activity change, negative = cell killing” value is -9.69% (inactive). On to `CC(C)n1c(-c2cccs2)nc2ccccc21`, for which the “activity change, negative = cell killing” value was -17.5% (inactive). Take `COc1ccc(C(=O)Nc2nonc2-c2ccc(OC)c(OC)c2)cc1Cl`: the “activity change, negative = cell killing” value is -26.9% (inactive). For `CC(C)c1ccc(NC(=O)c2ccc3c(O)c(S(=O)(=O)c4ccccc4)c(=O)[nH]c3c2)cc1`, the Potency is 6.31 µM (active). Turning to `CCc1ccc(NC(=O)C2CCCN2S(=O)(=O)c2ccc3nc(-c4ccccc4)[nH]c3c2)cc1` (stereo unspecified), the “activity change, negative = cell killing” value is -17.1% (inactive). On the same count and under the same terms, then `CCCCN(CC)CCCNC(=O)Cn1ncc2c([nH]c3ccc(C)cc32)c1=O`, with -6.44% (inactive). Consider `Cc1cc(C)c(NC(=O)CSc2nc3ccncc3[nH]2)c(C)c1`, for which the “activity change, negative = cell killing” value was -16.4% (inactive). Still for that read-out and setting: the value for `COc1ccccc1N1CCN(Cc2nnnn2CCc2ccccc2)CC1` was 6.43% (inactive). With `Cc1ccc(CCNC(=O)c2ccc3c(c2)N(Cc2cc(C)ccc2C)C(=O)c2ccccc2S3=O)cc1` (stereo unspecified), the “activity change, negative = cell killing” value was 1.71% (inactive).

On to `Cn1c(=NC(=O)CSCC(=O)N2CCOCC2)sc2ccccc21`, for which the “activity change, negative = cell killing” value is -8.08% (inactive).

Consider `CCOC(=O)c1c(C)[nH]c(C)c1S(=O)(=O)N1CCCC(C(=O)NCc2ccccc2Cl)C1` (stereo unspecified), for which the “activity change, negative = cell killing” value is 2.61% (inactive). On to `Cc1ccc(CNC(=O)c2ccc(CS(=O)Cc3cccc(Cl)c3)o2)cc1` (stereo unspecified), for which the “activity change, negative = cell killing” value was -16.2% (inactive). Still for that read-out and setting: the value for `CCc1cnc2c(c1SCC(=O)c1ccccc1)c(=O)n(C)c(=O)n2C` was 23.2% (inactive).

For `CCCCS(=O)(=O)c1oc(-c2cccs2)nc1S(=O)(=O)c1ccccc1`, the Potency is 3.16 µM (active).

Turning to `COc1ccc(CNC(=O)c2ccc3c(O)c(S(=O)(=O)c4ccccc4)c(=O)[nH]c3c2)cc1`, the “activity change, negative = cell killing” value was -10.2% (inactive). Still for that read-out and setting: then `CCOc1ccc(/C(O)=C2/C(=O)C(=O)N(Cc3cccnc3)C2c2ccc(N(C)C)cc2)c(C)c1` (stereo unspecified), with -14.2% (inactive). Take `Cc1ccc(C)c(S(=O)(=O)c2nnn3c2nc(N2CCOCC2)c2sccc23)c1`: the “activity change, negative = cell killing” value was -8.81% (inactive). Same read-out and setting: then `COc1ccc(-n2cnc3cc(C(=O)NC4CCCC4)ccc32)cc1`, with 14% (inactive); and `O=C(CN1CCN(Cc2ccc(Cl)cc2)C1=O)NCc1ccc(F)cc1`, with 3.47% (inactive); and `CN(C(=O)c1ccc2c(c1)N(Cc1cccc(Cl)c1)C(=O)c1ccccc1S2=O)C1CCCCC1` (stereo unspecified), with 15.2% (inactive). Turning to `c1c2c(cc3sc(N4CCCCC4)nc13)OCCO2`, the Potency was 2 µM (active). With `CCS(=O)(=O)c1ncc(N(Cc2ccc(F)cc2)Cc2ccco2)c(C(=O)Nc2cc(C)ccc2C)n1`, the “activity change, negative = cell killing” value was -4.76% (inactive). For the compound `CC(C)c1ccc(C2CC(=O)N3CN(C4CCCCC4)CSC3=C2C#N)cc1` (stereo unspecified), the “activity change, negative = cell killing” value is 6.4% (inactive). As for `COc1ccccc1Nc1cc(C(=O)NCCCN(C)C2CCCCC2)c2ccccc2n1`, the Potency is 10 µM (active). Still for that read-out and setting: the value for `CCCc1[nH]nc2c1C(c1ccc(OC)c(Cn3nc(C)c(Br)c3C)c1)C(C#N)=C(N)O2` (stereo unspecified) was 7.94 µM (active). Take `CCN(CCCNC(=O)c1ccc(Sc2ccc(C)cc2)c(NC(C)=O)c1)c1cccc(C)c1`: the “activity change, negative = cell killing” value is -24.9% (inactive). On the same count and under the same terms, then `CCOc1ccc(C2C(C(=O)NC)=C(C)Nc3nc4ccccc4n32)cc1OC` (stereo unspecified), with 8.77% (inactive).
